Test results taken from publication PMC4336329 (PLoS ONE, 2015).
Hit rate of the full screen: of about 310,000 compounds, about 14,000 (4.5%) showed an effect of 50% or more. The effect is printed as a negative number. The list comes from a sample in which strong results are over-represented; it also holds similar structures and randomly drawn compounds.

Target: human ether-à-go-go-related gene (hERG) potassium channel (human, UniProt Q12809)
Experiment: primary screen, population patch clamp on CHO cells stably expressing hERG; higher = less effect of the substance
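Note: peak tail current of the secondary pulse compared with the same well before compound.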

Chain of human ether-à-go-go-related gene (hERG) potassium channel (Q12809 whole entry, looked up): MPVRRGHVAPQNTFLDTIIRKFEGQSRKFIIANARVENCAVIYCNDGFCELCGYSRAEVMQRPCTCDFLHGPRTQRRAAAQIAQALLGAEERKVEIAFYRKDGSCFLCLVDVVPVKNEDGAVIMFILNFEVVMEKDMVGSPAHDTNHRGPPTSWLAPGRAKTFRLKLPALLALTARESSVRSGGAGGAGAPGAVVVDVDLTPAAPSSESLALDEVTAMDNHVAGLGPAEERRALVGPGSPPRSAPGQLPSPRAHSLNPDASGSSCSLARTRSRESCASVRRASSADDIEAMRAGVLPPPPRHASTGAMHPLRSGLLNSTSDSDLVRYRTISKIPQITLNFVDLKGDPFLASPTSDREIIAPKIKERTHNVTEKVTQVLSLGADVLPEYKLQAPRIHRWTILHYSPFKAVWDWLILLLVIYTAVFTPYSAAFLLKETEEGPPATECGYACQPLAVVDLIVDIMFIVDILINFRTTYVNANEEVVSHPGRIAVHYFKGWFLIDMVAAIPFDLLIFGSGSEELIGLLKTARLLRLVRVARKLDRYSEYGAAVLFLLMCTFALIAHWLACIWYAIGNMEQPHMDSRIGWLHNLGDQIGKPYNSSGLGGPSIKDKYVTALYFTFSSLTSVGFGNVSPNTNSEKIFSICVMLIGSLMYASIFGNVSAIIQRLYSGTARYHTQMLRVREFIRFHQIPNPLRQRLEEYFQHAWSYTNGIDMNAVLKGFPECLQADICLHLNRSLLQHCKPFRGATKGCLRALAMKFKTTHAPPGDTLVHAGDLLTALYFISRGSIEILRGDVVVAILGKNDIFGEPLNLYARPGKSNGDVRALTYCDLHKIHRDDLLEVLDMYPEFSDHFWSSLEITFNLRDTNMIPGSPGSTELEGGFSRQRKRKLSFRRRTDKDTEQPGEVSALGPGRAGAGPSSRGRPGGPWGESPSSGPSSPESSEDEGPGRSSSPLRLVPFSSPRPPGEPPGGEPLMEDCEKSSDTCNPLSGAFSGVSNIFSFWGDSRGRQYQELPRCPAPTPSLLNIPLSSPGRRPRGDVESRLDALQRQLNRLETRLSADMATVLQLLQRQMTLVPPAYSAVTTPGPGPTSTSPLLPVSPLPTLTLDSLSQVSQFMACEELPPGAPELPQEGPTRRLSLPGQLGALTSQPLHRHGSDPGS

Row | Compound | hERG current change (%, negative = inhibition) at 10uM
1 | Cc1ccc2nc(C(O)C(O)c3nc4ccc(C)cc4[nH]3)[nH]c2c1 (centres unmarked) | -6.37%
2 | COc1ccc(-c2nn(-c3ccccc3C)cc2CNCc2cccnc2)cc1F | -38.3%
3 | Cc1cccc(C)c1NC(=O)C(NC=O)c1ccc(N(C)C)cc1 (centres unmarked) | -11.1%
4 | CC(NS(=O)(=O)c1ccc(CCC(=O)NCc2cccnc2)cc1)c1ccccc1 (centres unmarked) | -1.35%
5 | CCc1ccccc1NC(=O)CN1CCN(C(=O)CNC(=O)Cc2cccc3ccccc23)CC1 | -59.6%
6 | O=C(/C=C/c1ccccc1)N(Cc1ccc(Cl)cc1)C1CCS(=O)(=O)C1 (centres unmarked) | -30.6%
7 | Cc1occc1-c1nnc(SCC(=O)NCCc2ccccc2)n1Cc1ccccc1 | -81.1%
8 | CNCC(O)CN(c1ccccc1)c1ccccc1 (centres unmarked) | -39.8%
9 | CCn1c(=O)c(C(=O)NCCCc2ccccc2)c(O)c2ccccc21 | 8.18%
10 | NC(=O)c1cccnc1Oc1ccccc1 | -30.8%
11 | Cc1ccc(S(=O)(=O)NCC(=O)OCN2C(=O)c3ccccc3C2=O)cc1 | 5.91%
12 | Clc1ccc2c(c1)C1=C(C(c3ccncc3)O2)C(c2ccc(Br)cc2)n2ncnc2N1 (centres unmarked) | 4.44%
13 | CCN(CC)CCCN1CC(O)=C(c2nc3ccccc3s2)C1=N | -34.2%
14 | COc1ccc(CN(CC(=O)NC2CCCC2)C(=O)c2ccc(-c3ccccc3)[nH]2)cc1 | -19.9%
15 | CC(C)Cn1c(O)c2ccc(C(=O)N=NC(=O)c3cccnc3)cc2c1O | 17%
16 | CCOc1cc(CN2CCN(c3cccc(C(F)(F)F)c3)CC2)ccc1OC | -16.6%
17 | CCC/C(O)=C1\C(=O)CC(C)(C)CC1=Nc1ccccc1OC | -13.4%
18 | CC(C)(C)Nc1nc(NCc2cccnc2)nc(N2CCOCC2)n1 | 4.02%
19 | Cc1ccc(S(=O)(=O)N(C)C)cc1NC(=O)COC(=O)C1CCN(S(=O)(=O)c2cccs2)CC1 | -81.9%
20 | CC(OCC(O)CN1CCCCC1CCO)c1ccc(Cl)cc1 (centres unmarked) | 4.2%
21 | COC(=O)c1ccc(C(C(=O)NCc2ccccc2)N(Cc2ccco2)C(=O)c2cnccn2)cc1 (centres unmarked) | -25.4%

Row | Compound | hERG current change (%, negative = inhibition) at 10uM
22 | Cc1ccc(C)n1-c1nnc(N2CCC(C(=O)NCCCN3CC(C)CC(C)C3)CC2)s1 (centres unmarked) | -17.7%
23 | CCN1CCN(c2ccc(N3CCN(S(=O)(=O)c4ccc(C)c([N+](=O)[O-])c4)CC3)nn2)CC1 | -56.6%
24 | C=CCSc1nccc(-c2nn(-c3ccc(C)cc3)ccc2=O)n1 | -8.82%
25 | COc1cccc(COc2ccc(N(C)S(=O)(=O)c3ccccc3)cc2)c1 | 3.08%
26 | O=C(NCCN1C(=O)S/C(=C\c2cccnc2)C1=O)c1cc(S(=O)(=O)N2CCOCC2)ccc1F | -59%
27 | CN1C(c2ccc(F)cc2)=CS/C1=C(\C#N)c1nnc2n1-c1ccccc1SC2 | -45.5%
28 | COc1ccc(NC(=O)CCc2nnc3ccc(NCc4ccco4)nn23)cc1 | 1.15%
29 | CC1(C)CC(=O)c2c(Cc3ccccc3)noc2C1 | 12.1%
30 | COc1ccc(-c2oc3ncnc(NCCCO)c3c2-c2ccc(OC)cc2)cc1 | 4.27%
31 | COc1ccc(CCC(=O)NCCS(=O)(=O)N2CCN(c3ccccc3)CC2)cc1 | -36.6%
32 | Cc1ccc(CN2C3CCCC2CC(NC(=O)Nc2cccc(F)c2)C3)cc1 (centres unmarked) | -85.7%
33 | c1ccc(-c2nnc3ccc(N4CCC5(CC4)OCCO5)nn23)cc1 | -46.8%
34 | O=C(C[n+]1ccccc1)N/N=C/c1cccs1.[Cl-] | 12%
35 | COc1ccc(CN2CCCC(C(=O)N(C)Cc3ccccc3)C2)cc1OC.O=C(O)C(=O)O (centres unmarked) | -71.1%
36 | Cc1cc(C)cc(OCC(=O)N/N=C/c2ccco2)c1 | 37.4%
37 | Cn1c(=O)c2c(nc(SCC(=O)Nc3ccccc3N3CCCCC3)n2C)n(C)c1=O | -54%
38 | Cc1ncc(CN2CCC(CO)(CCOc3ccccc3)CC2)s1 | -70.1%
39 | O=C(CSc1nc2ccc([N+](=O)[O-])cc2s1)NC1CCS(=O)(=O)C1 (centres unmarked) | -5.62%
40 | Cc1cc(C)n2nc(CC(=O)NC3CCCCCC3)nc2n1 | 5.03%
41 | COc1cc2c(cc1OC)C(C)N(Cc1ccc3c(c1)OCO3)CC2 (centres unmarked) | -3.76%
42 | CCOC(=O)CN1C(=O)N[C@@H](c2cccs2)C(C(=O)OC)=C1C | -11%

Row | Compound | hERG current change (%, negative = inhibition) at 10uM
43 | Cc1ccc(S(=O)(=O)NNC(=O)C2CCCCC2)cc1 | 9.57%
44 | CCn1c(N2CCN(C(=S)NC)CC2)nc2ccccc21 | -30.2%
45 | O=C(CO/N=C/c1ccccc1OC(F)F)NCc1cccs1 | -12.9%
46 | Cc1ccc(NC(=O)COC(=O)Cn2c(C)csc2=O)cc1C | 2.05%
47 | CCc1ccc2[nH]c(=O)c(CN(CC3CCCO3)C(=S)NCc3ccco3)cc2c1 (centres unmarked) | -21.6%
48 | O=C(NCCc1ccccc1)c1ccc2nc(N3CCOCC3)sc2c1 | 3.75%
49 | CC(C)CC(=O)Nc1nnc(SCC(=O)NCc2ccc3c(c2)OCO3)s1 | 17.7%
50 | O=C(c1nn(Cc2ccccc2)c(=O)c2ccccc12)N1CCc2ccccc2C1 | -29%
51 | O=C(CC1Sc2ccccc2NC1=O)OCc1cc(=O)oc2cc(O)ccc12 (centres unmarked) | -51.7%
52 | O=C(CCS(=O)CCC(=O)NCc1ccccc1)NCc1ccccc1 | 17.7%
53 | CC(C)C(C)NC(=O)CSc1ccc(S(=O)(=O)N2CCOCC2)cn1 (centres unmarked) | -1.56%
54 | CCn1c(SCC(=O)Nc2ccc(N3CCOCC3)cc2)nnc1-c1ccc(OC)cc1 | -14.8%
55 | CCOc1ccccc1NC(=O)CCS(=O)(=O)c1ccc(OC)cc1 | -0.411%
56 | O=C(CC(c1ccccc1)c1ccccc1)N1CCN(c2ccccn2)CC1 | -53.4%
57 | Cc1cc(OCC(O)CN2CCc3ccccc3C2)cc(C(C)C)c1.Cl (centres unmarked) | -56.2%
58 | Cc1ccc(CCNC(=O)C2CCCN(c3ncnc4c3nc3n4CCCCC3)C2)cc1 (centres unmarked) | -28.7%
59 | COCCNC(=O)CN1C(=O)COc2ccc(S(=O)(=O)N3CCCCCC3)cc21 | 20.3%
60 | COc1ccc(-c2nnc3ccc(SCC(=O)N4CCCC4)nn23)cc1 | -15.2%
61 | CC(=O)Nc1ccc(S(=O)(=O)N2CCN(S(=O)(=O)c3ccccc3)CC2)cc1 | 11.7%
62 | Cc1nc2c3ccccc3n(CCN3CCCCC3)c2s1.Cl | -28.9%
63 | CCn1c(NCc2cccs2)nc2ccccc21 | -12.2%

Row | Compound | hERG current change (%, negative = inhibition) at 10uM
64 | Cc1ccc(NC(=O)Cn2c(CCC(=O)O)ccc2-c2cccs2)cc1Cl | -75.3%
65 | Cc1cccc(C)c1OCc1cc(C(=O)N2CCN3CCCC3C2)no1 (centres unmarked) | -19.5%
66 | CCC(C(=O)NCc1ccco1)n1nc(C)c2c(C)n(-c3ccc(C)cc3)nc2c1=O (centres unmarked) | -58.9%
67 | COc1ccc(C(=O)NC2CCCCCC2)cc1S(=O)(=O)N1CCCc2ccccc21 | 11.3%
68 | CCN(Cc1ccccc1)c1ccc(/C=N/N=C(N)N)cc1 | -25%
69 | O=C(CSc1nc2ccc(Cl)cc2[nH]1)NCc1ccco1 | -51.8%
70 | Cc1ccc(NC(=O)CN(C)C(=O)COC(=O)COc2ccc(C#N)cc2)cc1 | -24.2%
71 | Cc1nn(C(C)C(=O)N2CCc3ccccc32)c(C)c1[N+](=O)[O-] (centres unmarked) | 10%
72 | CCOc1ccc(-c2nnn(CC(=O)c3ccc4c(c3)OCCO4)n2)cc1OCC | -1.86%
73 | CCOC(=O)c1sc(NC(=O)CSc2nc(C)cc(C(F)(F)F)n2)c(C#N)c1C | 4.26%
74 | O=C(c1cccc(S(=O)(=O)N2CCCC2)c1)N(Cc1ccco1)C1CCS(=O)(=O)C1 (centres unmarked) | -21.8%
75 | CC(CCc1ccccc1)NC(=O)CNC(=O)c1cccs1 (centres unmarked) | -5.72%
76 | Cc1ccc(NC(=O)C(C)OC(=O)Cn2cnc3ccccc3c2=O)cc1 (centres unmarked) | -12.4%
77 | Cc1cccc(OCC(=O)N2CCN(C(=O)c3ccco3)CC2)c1 | -6.95%
78 | COc1ccccc1NC(=O)c1ccc([N+](=O)[O-])cc1[N+](=O)[O-] | -19.6%
79 | CSc1ccc(CN2CCN(CC=C(C)C)C(CCO)C2)cc1 (centres unmarked) | -46.2%
80 | OC(COc1ccc(Cl)cc1Cl)Cn1ccnc1 (centres unmarked) | 9.67%
81 | COc1cc(CN2CCC(n3nccc3NC(=O)C3CCOC3)CC2)ccc1F (centres unmarked) | -6.78%
82 | C=CCOc1ccc2ccccc2c1CNn1cn[nH]c1=S | -8.17%
83 | CCCCOc1[nH]c2nc(-c3ccco3)n(Cc3ccco3)c(=N)c2c1C#N | -69.1%
